From PubChem BioAssay AID916 (National Center for Advancing Translational Sciences (NCATS), 2007) come the findings set out here.

Results filed as inconclusive are left out. Activity calls are given as the source filed them. The call rests on the fitted dose curve; in most records, active means well fitted activation curve with a large enough effect in the signal ratio, with a control signal flat (not every such curve was filed as active); inconclusive means small, poorly fitted or top-dose-only effect, or a change in a side signal; inactive means flat fitted curve, though single readings scatter; the % refers to the signal ratio.

A short description of this test: Confirmation Concentration-Response Assay for Cell signaling CRE-BLA (Fsk stim). The conditions noted are these: CHO CRE-bla reporter (cAMP response element driving beta-lactamase), NKH477 EC10 stim, FRET ratio; series mostly up to 38.3 µM. The source says:
NIH Molecular Libraries Screening Centers Network [MLSCN] NIH Chemical Genomics Center [NCGC] MLSCN Grant: 1X01MH079867-01 Assay Provider: Marshall W. Nirenberg, U.S. National Heart, Lung and Blood Institute CRE beta-lactamase Assay Overview Memories persist for different lengths of time, from seconds or minutes to a lifetime. There are two kinds of memory: short-term memory (STM) and long-term memory (LTM). STM lasts for minutes to hours, which maybe mediated by modifications of molecules involved in synaptic functions. LTM lasts for days or longer, and may be due to the formation of new synapses or restructuring of existing synapses. LTM, but not STM, requires gene transcription and synthesis of proteins. CREB (cyclic-AMP Responsive Element Binding Protein) is one of the candidates plays an important role for enhancement of some types of LTM. CREB, a family of transcription factors, regulates the transcription of genes containing cAMP Responsive Elements (CRE). CRE is a nucleotide sequence often found in the promoter regions of genes that are binding sites for CREB. Using a beta-lactamase reporter-gene under control of cAMP responsive element, a cell-based assay [CellSensor(TM) CRE-bla CHO developed by Invitrogen Corp.] was used to measure forskolin-induced signaling. The selected compounds were measured for their ability to modulate positively the action of EC10 NKH 477, a water soluble forskolin, on reporter gene activity. Compounds were screened in a titration series in 1536-well format. Positive modulators were identified based on the AC50 values derived from the screening data.
NCGC Assay Protocol Summary 2000 cells/5uL in Opti-MEM medium containing 0.5% dialyzed FBS, 0.1 mM NEAA, 1 mM sodium pyruvate and 10 mM HEPES was dispensed into 1536-well plates and cells were cultured at 37 degrees Celsius overnight. Next day 23 nL of compounds or DMSO were delivered to each well using a pin tool, and 1uL of EC10 level of NKH 477, or EC100 level of IBMX, a PDE inhibitor, in the present of NKH 477, or assay medium was added. And then the plates were incubated at 37 degrees Celsius for 3 hours. 1 uL of CCF4-dye mixture was added to each well. After incubated at room temperature for 2 hours the plates were measured on an EnVision plate reader at Excitation 405nm, Emission1=460nm and Emission 2=530nm. The %Activity was determined from the ratio of 460nm/530nm. Keywords: NIH Roadmap, MLSCN, MLSMR, qHTS, NCGC, CRE, beta-lactamase reporter-gene assay.
For `Cn1c(O)c(C=NCCOc2ccc(Cl)cc2)c(=O)n(C)c1=O`, the Potency was 15.8 µM (active).

In the case of `COc1cc2c(c(OC)c1OC)-c1ccc(OC)c(=O)cc1[C@@H](NC(C)=O)CC2`, the Potency was 5.01 µM (active).

Turning to `CC(C)C(=O)N1CCN(CCN=Cc2c(O)n(C)c(=O)n(C)c2=O)CC1`, the Potency entry is “inactive”.

For `Cn1c(C(=O)N2CCC3(CC2)OCCO3)cc2c(=O)n(C)c3ccccc3c21`, the Potency was 25.1 µM (active).
